Experimental data reported in PubChem BioAssay AID1345082 (National Center for Advancing Translational Sciences (NCATS), 2018).
In all, about 94,000 compounds went through this assay and about 4,000 (4.3%) were called active. Where a call stands in place of a potency, no number is given. Another 29% or so got no clear call; they are omitted. The call rests on the fitted dose curve; in most records, active means well fitted inhibition curve with a large enough effect; inconclusive means small, poorly fitted or top-dose-only effect; inactive means no such curve, though single readings can be large or run the other way. This excerpt belongs to a sample that is enriched for actives.

Assay: Cytotoxic Profiling in NIH 3T3 Cell Line of Diverse Libraries Using Quantitative High-Throughput Screening; further: nearly all actives have a fitted effect of over 55% in size
Conditions: NIH 3T3 viability, CellTiter-Glo ATP luminescence, 48-72 h; series mostly up to 96.7 µM
Description: Cell-based phenotypic screening is a commonly used approach to discover biological pathways, novel drug targets, chemical probes and high-quality hit-to-lead molecules. Many hits identified from high-throughput screening campaign are ruled out through a series of follow-up potency, selectivity/specificity, and cytotoxicity assays. Prioritization of molecules with little or no cytotoxicity for a more in-depth downstream evaluation influence the future direction of projects, so cytotoxicity profiling of the screening libraries at early stage is essential for increasing the likelihood of candidate success. In this study, we analyzed results from a cell-based cytotoxicity screening campaign, comprising nearly 10,000 compounds in NCATS annotated libraries, and over 100,000 compounds in a diversity library, evaluated in four normal cell lines (HEK 293, NIH 3T3, CRL-7250 and HaCat) and a cancer cell line (KB 3-1, a HeLa subline) with overall screening outcomes, hit rates, pan-activity and selectivity. For the annotated library, we also examined the primary targets and mechanistic pathways regularly associated with cell death. To our knowledge, this is the first study to use high-throughput screening to profile large libraries for cytotoxicity assessment in both normal and cancer cell lines. In summary, the results generated here constitutes a valuable resource for the scientific community and provides insight on identifying cytotoxic compounds with particular mechanisms of action, and prioritizing compounds with suitable cytotoxicity profile for further evaluation.
NIH 3T3 cells were seeded into white 1536-well plates using a Multidrop Combi peristaltic dispenser (ThermoFisher, Waltham, MA) at a density of 400 cells/well in 5 uL of medium respectively. A pintool (Kalypsys) was used to transfer 23 nL of compound solution to the 1536-well assay plates. After 48 or 72 hr incubation at 37 degree Celsius, 5% CO2 and 95% humidity, 2.5 uL of CellTiter-Glo (Promega) was dispensed into each well using a dispenser (Aspect Automation, St. Paul, MN) with solenoid valves (Lee Valves, Westbrook CT). Plates were left at room temperature for 10 min before imaging the ATP-coupled luminescence using a ViewLux microplate imager (PerkinElmer, Waltham, MA).
Potency means the concentration at half of the fitted maximal effect.

With CCC(=O)N1CCC2(CC1)c1nccn1-c1ccccc1CN2CC(C)C as the compound, how does the Potency read?
Its Potency is “inactive”.

Which Potency does the source give for O=C(Cc1ccc(F)cc1)N1CCN(C2CCN(Cc3cccnc3)C2=O)CC1 (stereo not given) here?
The Potency was “inactive”.

With COc1cc2c(cc1OCc1ccccc1)NC(=O)C21CCN(C(=O)C(C)C)CC1 as the compound, how does the Potency read?
The Potency was 14.1 µM (active).

Which Potency does the source give for CN(C)C(=O)[C@H]1CN2CCC1C[C@@H]2Cn1cc(-c2ccc(-c3ccccc3)cc2)nn1 (stereo not given in full) here?
The Potency was “inactive”.

Which Potency does the source give for COc1ccc(C(=O)NC[C@H]2C[C@@H]3CCN2C[C@@H]3c2cc(-c3ccccc3)nn2C)cc1 here?
Its Potency is 89.1 µM (active).

For O=[S+]1([O-])NCC2(CCN(Cc3cccnc3)C2)Oc2ncccc21 (stereo not given), which Potency is on record?
The Potency was “inactive”.

For CC(C)N1CC2CCC(C1)N2C(=O)N1CCCC1, which Potency is on record?
Its Potency is “inactive”.

With Cc1nc(-c2ccccc2)cc([C@H]2CN3CC[C@H]2C[C@@H]3CNC2CCOCC2)n1 as the compound, how does the Potency read?
Its Potency is 31.6 µM (active).

With CCCNC(=O)OC[C@H]1C[C@@H]2CCN1C[C@@H]2c1cc(-c2ccc(OC)c(OC)c2)nn1C as the compound, how does the Potency read?
Its Potency is “inactive”.

With Cc1ccc(S(=O)(=O)NC[C@H]2C[C@@H]3CCN2C[C@@H]3CN2CCN(c3ncccn3)CC2)cc1 as the compound, how does the Potency read?
The Potency was “inactive”.

With COc1ccccc1-c1cc([C@H]2CN3CC[C@H]2C[C@@H]3CNC(C)=O)n(C)n1 as the compound, how does the Potency read?
Its Potency is “inactive”.

With COc1cc2c(cc1OC1CCCC1)NC(=O)C21CCN(C(=O)c2ccnn2C)CC1 as the compound, how does the Potency read?
The Potency was “inactive”.

Which Potency does the source give for O=C1NC2(Cc3ccccc31)CN(CC1CC1)C2 here?
Its Potency is “inactive”.

For COc1ccc([C@@H]2CN(C(=O)c3c(C)noc3C)[C@@H]3C4CCN(CC4)[C@@H]32)cc1, which Potency is on record?
Its Potency is “inactive”.

For COc1cc2c(cc1OCc1ccccc1)NC(=O)C21CCN(CCC(C)C)CC1, which Potency is on record?
The Potency was 89.1 µM (active).

For O=C([C@H]1CN2CCC1C[C@@H]2Cn1cc(-c2ccccc2)nn1)N1CCOCC1 (stereo not given in full), which Potency is on record?
The Potency was “inactive”.

With COc1ccc(-c2cc([C@H]3CN4CC[C@H]3C[C@@H]4CNC(=O)c3ccccc3)n(C)n2)cc1OC as the compound, how does the Potency read?
Its Potency is “inactive”.

Which Potency does the source give for CCCSc1ncc(CN2CC[C@H]3CNC[C@H]32)cn1 here?
The Potency was “inactive”.

For Cn1nc(-c2cccs2)cc1[C@H]1CN2CC[C@H]1C[C@@H]2CNC(=O)CCCC(=O)O, which Potency is on record?
Its Potency is “inactive”.

With CN(C)[C@@H]1CN(C(=O)Cc2ccc(F)cc2)C[C@H]1CO as the compound, how does the Potency read?
Its Potency is “inactive”.

For Cc1nc(-c2ccccc2)cc([C@H]2CN3CC[C@H]2C[C@@H]3CNC2CCN(C)CC2)n1, which Potency is on record?
The Potency was 56.2 µM (active).

For COc1cc2c(cc1-c1ccncc1)NC(=O)C21CCN(C(C)=O)CC1, which Potency is on record?
The Potency was 28.2 µM (active).

Which Potency does the source give for O=C1NC2(Cc3ccccc31)CN(Cc1ccncc1)C2 here?
The Potency was “inactive”.

With Cn1nc(-c2cccs2)cc1[C@H]1CN2CC[C@H]1C[C@@H]2CNC(=O)Nc1ccccc1 as the compound, how does the Potency read?
The Potency was 100 µM (active).

With CC1=NOC2(CCN(Cc3cncs3)C2)C1 (stereo not given) as the compound, how does the Potency read?
Its Potency is “inactive”.
